Screening results as filed in PubChem BioAssay.
This is a sample that favours compounds with a hit; in the whole collection about 3.2% have one here.
HDAC3 inh: blocks human histone deacetylase 3. O15379. recombinant HDAC3, fluorogenic peptide/trypsin coupled, fluorescence. inhibition, % at 8.3 µM. 320,000 tested, 0.15% active. AID 2718; in the data active = inhibition above about 26%, passing the limit was not always enough
CHT allo act: allosteric activators of human choline transporter CHT; AID 488977; B-score at 10 µM; Q9GZV3; 310,000 tested, 0.49% active; CHT-expressing cells, membrane potential dye, choline EC20; hits give high values; LV-AA mutant CHT in HEK293 cells;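 active = initial fluorescence not abnormally high and integrated response B-score, plate-corrected, over 3 SD above library mean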
CHT block: inhibits the human high affinity choline transporter | 310,000 tested, 0.86% active | AID 488975 | CHT-expressing cells, membrane potential dye, choline response; hits give low values | B-score at 10 µM | Q9GZV3;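 active = B-score over 3 SD under the library average, and starting fluorescence ratio not unusually high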;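 also: choline stimulus applied at its EC90 after an EC20 pre-addition; B-score computed on integrated fluorescence ratio after choline addition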
TMEM16A inh: blocks the mouse calcium-activated chloride channel TMEM16A; normalized B-score (activity score, 25-100; higher = stronger inhibition) at 10 µM; AID 588511; 310,000 tested, 1.2% active; HEK293 TMEM16A/YFP iodide influx fluorescence, ionomycin;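 active = ratio plate-corrected score three or more library SD toward inhibition, starting fluorescence score within five deviations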;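 also: score derived from kinetic fluorescence span divided by baseline fluorescence per well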
PHOSPHO1 block: PHOSPHO1 (human) inhibition; recombinant PHOSPHO1, absorbance phosphatase assay; Q8TCT1; AID 1565; inhibition, % at 13.3 µM; 290,000 tested, 1.1% active; in the data active = inhibition above about 60%
ANO1 activ: activates or potentiates the mouse TMEM16A chloride channel. HEK293 TMEM16A/YFP-H148Q/I152L, iodide quench fluorescence; hits give low values. Q8BHY3. AID 623877. 340,000 tested, 0.3% active. B-score at 10 µM;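 active = fluorescence-ratio B-score plate-corrected deviation score at least 3 library SD below zero, with starting fluorescence score within 5 deviations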;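 also: channel opened by trigger with iodide after compound preincubation; score built on the fluorescence ratio of max minus min over baseline; more negative score means more quench and so TMEM16A activation or potentiation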
TMEM16A reconf: re-confirmation of mouse TMEM16A chloride channel inhibitors; shares compounds with TMEM16A inh; HEK293 TMEM16A/YFP-H148Q, iodide quench fluorescence; ionomycin added to raise cell calcium; inhibition, % at 10 µM; 2,300 tested, 39% active; AID 652189;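 active = mean duplicate percent inhibition, scaled so buffer wells are 0 and the reference blocker 100, over three buffer SD above buffer mean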
HEK293 Ca mobil: calcium mobilization counter-screen hit for TMEM16A inhibitor series | 2,300 tested, 2% active | calcium response (% of ionomycin), % at 10 µM | AID 652231 | TMEM16A/YFP HEK293, Fluo4 calcium mobilization | shares compounds with TMEM16A inh;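 active = duplicate-averaged calcium signal over 20% of the ionomycin maximum, relative to buffer baseline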;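 also: each well's signal is peak minus trough fluorescence divided by its pre-addition baseline; 0% = buffer wells and 100% = ionomycin wells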
Parental YFP cnt: acts in parental YFP-HEK293 cells lacking TMEM16A, counter-screen; shares compounds with TMEM16A inh; YFP ratio F(max-min)/F0 at 10 µM; iodide YFP quench, ionomycin; 2,300 tested, under 10 active;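 active = yellow fluorescent protein signal ratio exceeding the buffer control mean by over 5 SD of those controls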;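 also: ratio is mean of duplicate wells from kinetic YFP trace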
ClC-1 rat inh: blocks the rat ClC-1 voltage-dependent chloride channel. CHO ClC-1-YFP, iodide influx fluorescence quench; iodide control reads 0, buffer control 100. ratio percent, % at 10 µM. shares compounds with TMEM16A inh. AID 652236. 2,300 tested, under 10 active;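 active = duplicate-mean ratio percent above the mean of iodide-only control wells, which defines zero, plus 5 of their SD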;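 also: higher percent means stronger block of ClC-1 iodide influx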
Target sequence (P35524 whole entry, looked up): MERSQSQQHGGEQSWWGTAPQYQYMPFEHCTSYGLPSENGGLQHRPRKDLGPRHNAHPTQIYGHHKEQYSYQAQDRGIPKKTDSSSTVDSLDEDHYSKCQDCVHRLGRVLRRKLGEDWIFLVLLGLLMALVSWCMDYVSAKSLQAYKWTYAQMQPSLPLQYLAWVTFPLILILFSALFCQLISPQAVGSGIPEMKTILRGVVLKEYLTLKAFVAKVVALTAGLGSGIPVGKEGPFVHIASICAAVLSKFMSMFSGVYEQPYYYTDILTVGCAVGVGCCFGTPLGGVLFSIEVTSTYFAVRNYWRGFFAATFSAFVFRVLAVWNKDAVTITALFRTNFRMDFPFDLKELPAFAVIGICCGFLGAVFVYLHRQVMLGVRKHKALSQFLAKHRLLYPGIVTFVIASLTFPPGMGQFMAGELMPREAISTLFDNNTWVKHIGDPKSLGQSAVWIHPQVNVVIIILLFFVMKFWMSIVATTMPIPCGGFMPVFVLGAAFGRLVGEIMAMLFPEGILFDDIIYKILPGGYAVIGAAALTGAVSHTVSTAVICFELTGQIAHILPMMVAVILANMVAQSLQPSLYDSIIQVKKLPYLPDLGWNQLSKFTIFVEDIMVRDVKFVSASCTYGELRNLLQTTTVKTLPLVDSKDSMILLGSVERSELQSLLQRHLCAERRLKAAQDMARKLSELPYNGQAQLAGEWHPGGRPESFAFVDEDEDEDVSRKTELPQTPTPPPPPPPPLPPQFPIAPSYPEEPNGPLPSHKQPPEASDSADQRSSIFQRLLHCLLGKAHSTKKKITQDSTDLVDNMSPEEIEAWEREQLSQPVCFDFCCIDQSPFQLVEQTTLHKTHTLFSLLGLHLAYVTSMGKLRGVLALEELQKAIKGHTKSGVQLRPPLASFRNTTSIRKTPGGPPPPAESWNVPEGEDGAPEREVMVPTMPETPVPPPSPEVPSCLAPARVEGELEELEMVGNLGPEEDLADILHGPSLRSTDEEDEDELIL
Numbers without * were called inactive; i = inactive; ? = inconclusive; . = not tested or not shown.

SMILES	HDAC3 inh	CHT allo act	CHT block	TMEM16A inh	PHOSPHO1 block	ANO1 activ	TMEM16A reconf	HEK293 Ca mobil	Parental YFP cnt	ClC-1 rat inh
Nn1cnc2sc3c(c2c1=O)CCC3	2	i	i	i	3	i	.	.	.	.
COc1ccc(OC)c(-c2nnc(SCC(=O)NC3CCCCC3)o2)c1	2	i	i	i	13	i	.	.	.	.
O=C(Nc1ccc(OC(F)(F)F)cc1)N1CCN(c2ccnc3cc(Cl)ccc23)CC1	17	i	i	100*	23	i	i	i	-1.1	-22
CC(=O)Nc1ccc(N/C(N)=N/c2nc(C)cc(C)n2)cc1	-14	i	i	i	40	i	.	.	.	.
CCOc1cc(C)cc2oc(=O)cc(-c3ccccc3)c12	2	i	i	25*	25	i	i	i	-1.3	-4
Cc1ccccc1-c1nc(CN2CCC(C(=O)NCCN3CCOCC3)CC2)c(C)o1	4	i	i	i	4	i	.	.	.	.
CC(=O)Nc1ccc(OC(=O)c2cccnc2)cc1	2	i	i	i	-18	i	.	.	.	.
Cc1cc(C)nc(-n2nc(C)c(Oc3ccccc3O)c2C)n1	?	i	i	i	13	i	.	.	.	.
O=c1c(Cc2ccccc2)c(O)c2cccc3c4c(n1c23)CCCC4	-6	i	i	25*	37	i	41%*	i	-0.92	-8
CC(C)c1ccc(/C=C/C(=O)Nc2ccc(CN3CCOCC3)cc2)cc1	5	i	i	100*	30	i	26%*	i	-1.1	6
O=C(CCC(=O)OCC(=O)c1ccc(F)cc1)NC1CCCCC1	-5	i	i	25*	22	i	i	i	-1.1	-14
CC(Oc1ccc(Cl)cc1)C(=O)NCCN1C(=O)S/C(=C\c2cccnc2)C1=O (centres undefined)	.	i	i	25*	-4	i	55%*	i	-0.82	-3
Cc1cc(C(F)(F)F)c(C#N)c(N2CCOCC2)n1	.	i	i	100*	2	i	i	i	-1.2	-12
COc1ccccc1N(CC(=O)NCCSCc1cccc(C)c1)S(=O)(=O)c1ccccc1	-2	i	i	25*	33	i	i	i	-0.96	-18
CC(C)(C)c1ccc(OCC(=O)Nc2ccc(C(=O)Nc3ccccc3C(=O)O)cc2)cc1	5	i	i	25*	-10	i	56%*	42%*	-1.2	-11
CCC(C)(C)n1nnnc1C(c1ccccc1)N1CCN(Cc2ccccc2)CC1 (centres undefined)	0	i	i	i	49	i	.	.	.	.
COc1cc(C(=O)Oc2cccc(Nc3ncnc4ccccc34)c2)cc(OC)c1OC	8	i	i	100*	4	i	22%*	i	-1.1	-22
COc1ccc(NC(=O)CSc2ccc(-c3cccnc3)nn2)cc1	-8	i	i	i	34	i	.	.	.	.
COc1ccc(Nc2nc(N3CCN(C)CC3)nc3ccccc23)c(OC)c1	3	i	i	i	16	i	.	.	.	.
Cc1ccc(/C=N/NC(=O)c2cccc(S(=O)(=O)Nc3cccc(Cl)c3)c2)o1	-1	i	i	i	52	i	.	.	.	.
COc1ccc(CC(=O)Nc2nc(-c3ccc(OC)c(OC)c3)cs2)cc1OC	0	i	i	25*	15	i	35%*	i	-0.91	-2
CCN(C(=O)C1CCN(S(=O)(=O)c2cccc3nonc23)CC1)c1ccccc1	2	i	i	i	-21	i	.	.	.	.
COC(=O)c1ccc(C)c(NC(=O)CCn2[nH]c(=O)ccc2=O)c1	.	.	.	.	.	i	.	.	.	.
Cc1[nH]c2ccccc2c1/C=N/NC(=O)c1cccc([N+](=O)[O-])c1	1	i	i	i	-8	i	.	.	.	.
NC(N)=NN=C1CCCCCCCCCCC1	3	i	i	i	12	i	i	i	-1	-8
SMILES	HDAC3 inh	CHT allo act	CHT block	TMEM16A inh	PHOSPHO1 block	ANO1 activ	TMEM16A reconf	HEK293 Ca mobil	Parental YFP cnt	ClC-1 rat inh
COc1cc(NS(=O)(=O)c2ccc(N/C=C(\C#N)c3nc4cc(Cl)ccc4o3)cc2)nc(OC)n1	7	i	i	100*	12	i	i	i	-0.97	-18
COc1ccc(S(=O)(=O)NC(C)CCc2ccccc2)cc1 (centres undefined)	0	i	i	i	16	i	.	.	.	.
CCN(CC)C(=O)C1CCCN(c2ccc([N+](=O)[O-])cc2/C=N/NC(=O)c2cccc(Br)c2)C1 (centres undefined)	-1	i	i	100*	22	i	i	i	-0.86	-12
CCOC(=O)c1c(NC(=O)Cc2ccccc2)sc2c1CCN(C)C2	3	i	i	i	-16	i	.	.	.	.
CCCCOc1ncnc2c1[nH]c1ccc(F)cc12	4	i	i	25*	1	i	i	i	-0.94	-20
O=C(/C=C/c1ccc(Cl)cc1)Nc1ccc(CN2CCOCC2)cc1	7	i	i	i	4	i	.	.	.	.
COc1ccccc1-c1nc(C#N)c(N2CCC(Cc3ccccc3)CC2)o1	-13	i	i	100*	-2	i	i	i	-1.1	-15
COc1cc(C(=O)NCCOc2ccccc2)c(Br)c(OC)c1OC	?	i	i	25*	0	i	i	i	-0.9	-10
O=C(NCc1ccc(Cl)cc1)c1ccncc1	-3	i	i	i	3	i	.	.	.	.
CCN(CC1COc2ccccc2O1)C(=S)NC1CC2CCC1C2 (centres undefined)	9	i	i	100*	25	i	i	i	-0.83	-10
CCCCOC(=O)c1ccc(NC(=O)C(=O)NCc2cccnc2)cc1	1	i	i	25*	-19	i	i	i	-1.2	-7
COC(=O)c1ccccc1S(=O)(=O)N1CCC(C(=O)NC2CCCCC2C)CC1 (centres undefined)	7	.	.	.	.	i	.	.	.	.
COc1ccc(NC2CCCN(C(=O)c3ccc4[nH]c(C)c(C)c4c3)C2)cc1 (centres undefined)	6	i	i	i	19	i	.	.	.	.
